Measured values: PubChem BioAssay (Tox21)
Records with an inconclusive call do not appear. Unmarked numbers belong to inactive results. Calls come from the whole dose curve; as a rule, active = well fitted inhibition curve with a large enough effect in the signal ratio in the repeat runs (not every such curve was filed as active); inconclusive = weak or mixed curves, or effect the other way; inactive = no such curve, though single readings can be large or run the other way; the % refers to the signal ratio.

Target: Vitamin D3 receptor (Homo sapiens) (UniProt P11473)
Assay: qHTS assay to identify small molecule antagonists of the vitamin D receptor (VDR) signaling pathway (AID 743223)
Conditions: VDR-UAS-bla HEK293T, beta-lactamase FRET ratio, 16 h; series mostly up to 61 µM; activity change, negative = inhibition: at the top concentration
From the text: U.S. Tox21 Program National Center for Advancing Translational Sciences [NCATS] NIH Chemical Genomics Center [NCGC] U.S. Environmental Protection Agency [EPA] National Institutes of Environmental Health Sciences [NIEHS] National Toxicology Program [NTP] U.S. Food and Drug Administration [FDA] Tox21 Assay Overview: The vitamin D receptor (VDR), a member of nuclear hormone receptor superfamily, plays a critical role in calcium homeostasis and bone metabolism. It is also involved in cell differentiation and growth, and thrombogenicity.
Tox21 Assay Protocol Summary: VDR-bla cells were dispensed at 2,000 cells/5 uL of assay medium per well into black wall/clear-bottom 1536-well plates using a Multidrop Combi (Thermo Fisher Scientific, Waltham, MA) dispenser. After the assay plates were incubated at a 37C and 5% CO2 for 4 h, 23 nL of compounds dissolved in DMSO, positive controls or DMSO only was transferred to the assay plate by a Pintool station (Kalypsys, San Diego, CA), followed by addition of 1 uL of 1alpha, 25-Dihydroxy Vitamin D3 (3 nM, final concentration in the wells) using a Bioraptr Flying Reagent Dispenser (FRD) workstation (Beckman Coulter, Indianapolis, IN). The plates were incubated at 37C and 5% CO2 for 16 h, and then 1 uL of LiveBLAzerTM B/G FRET substrate was added using a Bioraptr FRD. The plates were incubated at room temperature for 2 h and fluorescence intensity was measured by an Envision plate reader (PerkinElmer, Shelton, CT).
% is set by controls: 0 for no effect and ±100 for the full control effect.

Chain of Vitamin D3 receptor (Homo sapiens) (P11473 whole entry, looked up): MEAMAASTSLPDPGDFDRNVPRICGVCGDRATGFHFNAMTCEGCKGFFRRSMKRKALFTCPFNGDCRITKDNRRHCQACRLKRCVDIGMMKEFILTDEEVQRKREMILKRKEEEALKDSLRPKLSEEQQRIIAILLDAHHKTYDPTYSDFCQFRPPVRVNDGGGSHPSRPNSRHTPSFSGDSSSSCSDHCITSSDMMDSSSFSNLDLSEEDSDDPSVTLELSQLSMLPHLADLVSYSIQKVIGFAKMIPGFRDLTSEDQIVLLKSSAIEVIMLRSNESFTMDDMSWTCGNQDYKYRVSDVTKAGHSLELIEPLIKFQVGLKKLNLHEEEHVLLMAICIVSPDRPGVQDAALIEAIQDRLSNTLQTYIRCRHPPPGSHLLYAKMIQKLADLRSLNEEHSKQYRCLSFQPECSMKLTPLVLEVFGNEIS

Question: Which “activity change, negative = inhibition” value does the source give for `Cc1nc(C)c(C)nc1C` here?
Answer: -4.36%

Question: How did the “activity change, negative = inhibition” value turn out when `CCOC(=O)CC(O)(CC(=O)OCC)C(=O)OCC` was run?
Answer: -1.72%

Question: With `O=C(Cl)c1cc(Cl)cc(Cl)c1` as the compound, how does the “activity change, negative = inhibition” value read?
Answer: 11.4% [at 78.8 µM]

Question: `CC(=O)Nc1ccccc1O` was tested. Which “activity change, negative = inhibition” value did it give?
Answer: 8.96%

Question: How did the “activity change, negative = inhibition” value turn out when `OCCc1ccncc1` was run?
Answer: -4.22%

Question: Which “activity change, negative = inhibition” value does the source give for `CCC(C(=O)O)c1ccc(N2Cc3ccccc3C2=O)cc1` (stereo not given) here?
Answer: -8.18%

Question: How did the “activity change, negative = inhibition” value turn out when `CC(C)(O)C(=O)O` was run?
Answer: -0.461%

Question: Which “activity change, negative = inhibition” value does the source give for `C1CCN(CN2CCCCC2)CC1` here?
Answer: 2.91%

Question: Which “activity change, negative = inhibition” value does the source give for `Cc1c(-c2cccnc2)c2ccccc2n1CCCCC(=O)O` here?
Answer: 21.1%

Question: How did the “activity change, negative = inhibition” value turn out when `COc1cc(CNC(=O)CCCC/C=C/C(C)C)ccc1O` was run?
Answer: 11.1%

Question: With `CCC[Si](OC)(OC)OC` as the compound, how does the “activity change, negative = inhibition” value read?
Answer: 9.08%

Question: How did the “activity change, negative = inhibition” value turn out when `COc1ccc(/C(C)=C/C(=O)O)c(OC)c1` was run?
Answer: 1.56%

Question: How did the “activity change, negative = inhibition” value turn out when `CCCCCO` was run?
Answer: -0.493%

Question: How did the “activity change, negative = inhibition” value turn out when `c1ccc(-c2ccc(-c3ccccc3)cc2)cc1` was run?
Answer: 10.6% [at 28.5 µM]

Question: Which “activity change, negative = inhibition” value does the source give for `COc1ccc(/C=C/S(=O)(=O)NC(=O)c2ccc(C)cc2Cl)cc1` here?
Answer: 12.4%

Question: With `CC(C)=CCCC(C)C=O` (stereo not given) as the compound, how does the “activity change, negative = inhibition” value read?
Answer: -4.44%

Question: How did the “activity change, negative = inhibition” value turn out when `FC(F)(Cl)C(F)(Cl)Cl` was run?
Answer: 4.61%

Question: How did the “activity change, negative = inhibition” value turn out when `CC(O)C(C)O` (stereo not given) was run?
Answer: 1.4% [at 78.8 µM]

Question: Which “activity change, negative = inhibition” value does the source give for `CCCCCCCCCCCC(=O)OCC` here?
Answer: 5.44%

Question: Which “activity change, negative = inhibition” value does the source give for `Cc1c(N=C=O)cccc1N=C=O` here?
Answer: -0.32% [at 78.8 µM]

Question: How did the “activity change, negative = inhibition” value turn out when `CC(C)C/C=C(\C=O)c1ccccc1` was run?
Answer: 0.205%

Question: For `CC(=O)c1ccc(Cl)c(Cl)c1Cl`, which “activity change, negative = inhibition” value is on record?
Answer: 1.75%

Question: For `Cc1ccc(NC=O)c(C)c1`, which “activity change, negative = inhibition” value is on record?
Answer: -2.68%

Question: How did the “activity change, negative = inhibition” value turn out when `C=C[Si]1(C)O[Si](C)(C=C)O[Si](C)(C=C)O[Si](C)(C=C)O1` (stereo not given) was run?
Answer: 8.73%

Question: `CCCCCCCCS` was tested. Which “activity change, negative = inhibition” value did it give?
Answer: -11.9% [at 78.8 µM]

Question: How did the “activity change, negative = inhibition” value turn out when `O=C(OCCN1CCOCC1)c1cccnc1Nc1cccc(C(F)(F)F)c1` was run?
Answer: -10.2%

Question: With `O=C(OC1C[C@H]2CC[C@@H](C1)[N+]21CCCC1)C(O)(c1ccccc1)c1ccccc1` (stereo not given in full) as the compound, how does the “activity change, negative = inhibition” value read?
Answer: 7.24%

Question: How did the “activity change, negative = inhibition” value turn out when `OCCCO` was run?
Answer: -2.35% [at 78.8 µM]

Question: With `Cc1cc(C)c(C)c(O)c1` as the compound, how does the “activity change, negative = inhibition” value read?
Answer: -9%

Question: With `Oc1ccc(Oc2ccccc2)cc1` as the compound, how does the “activity change, negative = inhibition” value read?
Answer: -7.7%

Question: `CCCCCCCCCCCCCCCCCCCl` was tested. Which activity change, negative = inhibition did it give?
Answer: 1.88% [at 6.95 µM]

Question: How did the “activity change, negative = inhibition” value turn out when `CC(=O)CC/C=C(\C)CC/C=C(\C)CC/C=C(\C)CCC=C(C)C` was run?
Answer: 2.32%

Question: For `C=CC(C)CCC=C(C)C` (stereo not given), which “activity change, negative = inhibition” value is on record?
Answer: -0.765%

Question: How did the “activity change, negative = inhibition” value turn out when `C[C@H](N)C(=O)N[C@@H](C)C(=O)NC1[C@H]2CN(c3nc4c(cc3F)c(=O)c(C(=O)O)cn4-c3ccc(F)cc3F)C[C@@H]12` (stereo not given in full) was run?
Answer: -3.34%

Question: For `CC(C)(C)N`, which “activity change, negative = inhibition” value is on record?
Answer: 20%

Question: For `[O-][n+]1ccc(Cl)cc1`, which “activity change, negative = inhibition” value is on record?
Answer: -4.2% [at 78.8 µM]

Question: Which “activity change, negative = inhibition” value does the source give for `CC(O)CN` (stereo not given) here?
Answer: -11%

Question: For `CCc1cnc(C(=O)O)c(C(=O)O)c1`, which “activity change, negative = inhibition” value is on record?
Answer: 12.9% [at 78.8 µM]

Question: With `CCCCCCOC(=O)c1ccccc1` as the compound, how does the “activity change, negative = inhibition” value read?
Answer: -5.46%

Question: With `Clc1cc(Cl)c2c(c1)N=C1CCCCCN1C2` as the compound, how does the “activity change, negative = inhibition” value read?
Answer: -0.368%
